For 17 molecules, composite z-score and z-score results are on record in PubChem BioAssay.

Assay [1] has as its system Plasmodium falciparum Sir2 (PF13_0152, Sir2A). Briefly: Plasmodium falciparum Sir2A binding compounds – biochemical, small-molecule microarray, 635 nm fluorescence, primary screen (AID 1098).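 Note: score merges spot fluorescence intensity with its signal-to-noise ratio.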 The settings on record: fluorescence 635 nm, higher = more signal.
The nature of assay [2]: probe aDKK1 binding to arrayed compounds – biochemical, biotinylated probe, 635/667 nm fluorescence, primary screen (AID 1099).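 Note: score merges 667nm spot fluorescence with signal to noise across triplicate slides; reference of the scale not given here.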 The settings on record: small-molecule microarray, higher = more signal.
The nature of assay [3]: probe aCHRDL2 binding to arrayed compounds – biochemical, biotinylated probe, 635/667 nm fluorescence, primary screen (AID 1100). The note with it: small-molecule microarray, higher = more signal.
The nature of assay [4]: change in splice reporter luminescence, either direction, cell-based, HEK293, spliceosome inhibition project, primary screen (AID 1101).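 Note: HEK293 cells carrying a splicing-competent luciferase reporter gene; test concentration not given here.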 The note with it: HEK293 splicing luciferase reporter, 24 h, higher = more signal, called active from +8 up or from −8 down. A general note: Reporter assays use an easily measured gene product as a stand-in for the process of interest.
Assay [5] addresses Fibroblast growth factor 10 (Homo sapiens) (UniProt O15520). The assay is described as follows: compounds binding fibroblast growth factor 10 – biochemical, small-molecule microarray, 635 nm fluorescence, primary screen (AID 1102). The note with it: FGF10 binding, fluorescence 635 nm, higher = more signal.
The subject of assay [6] is glycogen synthase kinase-3 (GSK3A per assay name; protocol says GSK3B). The assay is described as follows: compounds binding glycogen synthase kinase-3 – biochemical, small-molecule microarray, 635 nm fluorescence, GSK3A, primary screen (AID 1103). Note: the record names both GSK3A and GSK3B. The note with it: fluorescence 635 nm, higher = more signal.
Assay [7] deals with Epidermal growth factor receptor (Homo sapiens) (UniProt P00533). Briefly: compounds binding epidermal growth factor receptor – biochemical, small-molecule microarray, 635 nm fluorescence, primary screen (AID 1104).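 Note: score merges 667 nm emission intensity with spot signal to noise over triplicate slides.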 The settings on record: EGFR binding, higher = more signal.
For assay [8], the target named is Follistatin-related protein 3 (Homo sapiens) (UniProt O95633). The assay is described as follows: compounds binding follistatin-related protein 3 – biochemical, small-molecule microarray, 635 nm fluorescence, primary screen (AID 1105).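 Note: score merges emission near 667 nm and signal to noise per printed spot across three slides.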 The note with it: FSTL3 binding, higher = more signal.
Assay [9] addresses Dickkopf-related protein 1 (Homo sapiens) (UniProt O94907). The assay is described as follows: small molecules binding DKK1 protein – biochemical, small-molecule microarray, 635 nm fluorescence scan, primary screen (AID 1106).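 Note: score merges emission near 667 nm with signal to noise over three replicate slides.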 The settings on record: higher = more signal.
For assay [10], the system named is Inhibin beta A chain (activin A). The assay is described as follows: small molecules binding activin A – biochemical, small-molecule microarray, 635 nm fluorescence scan, primary screen (AID 1107).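 Note: mouse activin A protein probed at 4.33 µg/mL on printed slides; score merges bound-protein fluorescence near 667 nm with spot signal-to-noise.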 The note with it: INHBA, higher = more signal.

The source made the active and inactive calls.

Fibroblast growth factor 10 (Homo sapiens), sequence (O15520 whole entry, looked up): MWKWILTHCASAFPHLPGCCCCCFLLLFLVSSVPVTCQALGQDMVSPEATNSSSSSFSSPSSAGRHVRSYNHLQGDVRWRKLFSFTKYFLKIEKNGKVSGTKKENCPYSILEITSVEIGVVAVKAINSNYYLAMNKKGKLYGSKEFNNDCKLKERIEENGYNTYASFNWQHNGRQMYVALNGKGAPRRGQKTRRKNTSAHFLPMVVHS
Dickkopf-related protein 1 (Homo sapiens), sequence (O94907 whole entry, looked up): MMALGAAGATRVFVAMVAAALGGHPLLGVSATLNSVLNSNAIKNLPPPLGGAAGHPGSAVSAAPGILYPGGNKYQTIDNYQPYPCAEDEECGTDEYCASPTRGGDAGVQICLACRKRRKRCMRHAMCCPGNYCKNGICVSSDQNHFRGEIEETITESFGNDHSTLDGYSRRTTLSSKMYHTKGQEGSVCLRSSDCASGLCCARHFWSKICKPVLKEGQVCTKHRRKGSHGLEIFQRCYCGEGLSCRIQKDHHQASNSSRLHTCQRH
Follistatin-related protein 3 (Homo sapiens), sequence (O95633 whole entry, looked up): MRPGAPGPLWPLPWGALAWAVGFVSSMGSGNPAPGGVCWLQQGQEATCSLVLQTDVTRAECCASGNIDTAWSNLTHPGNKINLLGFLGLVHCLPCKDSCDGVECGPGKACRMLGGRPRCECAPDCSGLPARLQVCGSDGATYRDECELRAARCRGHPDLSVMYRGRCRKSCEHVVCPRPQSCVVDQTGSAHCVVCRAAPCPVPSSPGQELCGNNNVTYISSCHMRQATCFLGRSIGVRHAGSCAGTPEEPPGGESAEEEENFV
Epidermal growth factor receptor (Homo sapiens), sequence (P00533 whole entry, looked up): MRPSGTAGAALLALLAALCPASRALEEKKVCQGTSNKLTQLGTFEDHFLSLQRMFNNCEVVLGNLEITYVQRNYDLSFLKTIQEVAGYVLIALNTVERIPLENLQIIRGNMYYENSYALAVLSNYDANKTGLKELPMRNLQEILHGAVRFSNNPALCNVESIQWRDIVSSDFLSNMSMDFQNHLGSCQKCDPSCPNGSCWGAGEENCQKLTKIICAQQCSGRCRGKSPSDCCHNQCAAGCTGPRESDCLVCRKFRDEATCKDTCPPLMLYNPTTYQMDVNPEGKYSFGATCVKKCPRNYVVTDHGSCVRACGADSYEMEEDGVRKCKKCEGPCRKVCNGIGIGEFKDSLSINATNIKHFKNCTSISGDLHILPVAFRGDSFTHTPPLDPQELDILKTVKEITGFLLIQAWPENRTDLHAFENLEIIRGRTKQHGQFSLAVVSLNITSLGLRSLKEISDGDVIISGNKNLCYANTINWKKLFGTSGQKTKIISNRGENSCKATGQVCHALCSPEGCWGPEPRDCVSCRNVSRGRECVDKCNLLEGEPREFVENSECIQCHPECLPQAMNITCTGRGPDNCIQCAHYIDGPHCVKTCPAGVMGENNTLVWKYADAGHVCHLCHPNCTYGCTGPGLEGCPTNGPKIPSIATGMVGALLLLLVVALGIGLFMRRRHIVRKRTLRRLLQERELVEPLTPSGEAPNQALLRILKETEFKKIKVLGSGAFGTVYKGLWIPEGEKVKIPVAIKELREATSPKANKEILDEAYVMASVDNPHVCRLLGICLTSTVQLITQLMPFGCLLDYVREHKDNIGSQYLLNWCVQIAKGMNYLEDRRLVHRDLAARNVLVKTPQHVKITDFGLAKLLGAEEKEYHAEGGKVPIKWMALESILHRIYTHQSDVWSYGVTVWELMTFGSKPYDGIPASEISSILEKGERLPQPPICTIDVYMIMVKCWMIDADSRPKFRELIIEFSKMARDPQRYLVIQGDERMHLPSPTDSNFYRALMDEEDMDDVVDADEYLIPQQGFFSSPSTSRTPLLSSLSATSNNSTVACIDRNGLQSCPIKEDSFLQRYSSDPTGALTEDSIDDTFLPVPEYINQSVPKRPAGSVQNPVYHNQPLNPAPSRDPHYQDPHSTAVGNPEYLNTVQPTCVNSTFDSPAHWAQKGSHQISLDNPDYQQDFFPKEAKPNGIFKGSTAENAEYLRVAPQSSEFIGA

For the molecule `NCCCC[C@@H]1NC(=O)[C@H]2C[C@@H](C(=O)NCc3ccc(F)cc3)[C@@H](c3ccc(O)cc3)N2C1=O`, the composite z-score amounted to 1.6 in [1]; 0.831 in assay [2]; 1.07 in assay [3]; 0.186 in [5]; 1.33 in assay [6]; 0.117 in [7]. Also, the composite z-score in assay [8] was 1; in assay [9] it was 0.496; in [10] it was 1.2. Further, the z-score in assay [4] is 0.374 (inactive).
In the case of `C=CCNC(=O)[C@@H]1[C@H]2C(=O)O[C@H](c3ccccc3)[C@H](c3ccccc3)N2[C@H](c2ccccc2OCCO)[C@@]12C(=O)N(C(=O)OCCOC)c1ccc(C#CCCO)cc12`, the composite z-score is 1.05 in [1]; -0.274 in assay [2]; 0.272 in [3]; 1.35 in assay [5]; 1.23 in assay [6]; 0.266 in [7]. The composite z-score in assay [8] came to 0.904; in assay [9], 0.312; in assay [10] it was 0.241. In addition, the z-score in assay [4] is -0.821 (inactive).
As to `CC(C)(C)OC(=O)CC[C@]1(C(=O)N2CCOCC2)N=C(c2ccc(OCCCO)cc2)O[C@H]1c1ccccc1CN=[N+]=[N-]`, the composite z-score in assay [1] is 1.61; in assay [2] it was 0.528; in [3] it was 0.885; in [5], 1.4; in [6], 1.32; in [7], -0.0261. For the same molecule, the composite z-score in assay [8] was 1.08; in assay [9], -0.0465; in assay [10], 0.543. Besides, in assay [4], the z-score is -0.371 (inactive).
As to `CC(C)CNC(=O)[C@@H]1c2ccccc2C(=O)N(C2Cc3ccccc3C2)[C@H]1c1ccc(CO)cc1`, the composite z-score is 1.41 in [1]; -0.0818 in assay [2]; 0.435 in [3]; -0.127 in assay [5]; -0.0545 in assay [6]; -0.267 in assay [7]. Further, the composite z-score was -0.192 in assay [8], -0.777 in assay [9] and 0.245 in assay [10]. Moreover, in assay [4], the z-score was -0.179 (inactive).
With `Cc1ccc(S[C@]2(C(=O)NC3CC3)CC(=O)N(Cc3cc(C(F)(F)F)cc(C(F)(F)F)c3)[C@@H]2c2ccc(CO)cc2I)cc1`, the composite z-score in assay [1] was 1.8; in assay [2] it was 0.679; in assay [3], -0.525; in assay [5] it was 0.126; in assay [6], 0.322; in [7], -0.141. The composite z-score in assay [8] is 0.484; in assay [9] it was -0.0211; in assay [10] it was 1.15. The z-score in assay [4] is 0.0986 (inactive).
With `C=C(CCCC)C(=O)CC[C@H](OC(C)=O)c1ccccc1OCCO`, the composite z-score in [1] was 1.51; in [2], -0.179; in assay [3], -0.123; in [5] it was 0.633; in assay [6] it was -0.783; in [7], 0.333. The values for the composite z-score in assay [8], in assay [9] and in assay [10] were 0.467, 0.513 and 0.491, respectively. Besides, the z-score in assay [4] was 1.77 (inactive).
As to `CCCC[C@@H]1C[C@H]1[C@@H](NC(=O)c1ccc(C(F)(F)F)cc1)c1ccc(C(=O)OC)cc1`, the composite z-score was 0.234 in [1]; 0.172 in assay [2]; 0.158 in assay [3]; 0.743 in [5]; 0.352 in [6]; 0.6 in assay [7]. The composite z-score in [8] was found to be 1.09; in assay [9] it was 0.583; in assay [10], 1.32. In assay [4], the z-score is -1.22 (inactive).
`COC(=O)[C@@]1(Cc2ccc(OC)cc2)[C@H]2c3cc(C(=O)N4CCCC4)n(CCc4ccc(OC)c(Br)c4)c3C[C@H]2CN1C(=O)c1ccccc1`: the composite z-score was 1.31 in assay [1]; 0.801 in assay [2]; 0.904 in assay [3]; 0.714 in assay [5]; -0.199 in assay [6]; 0.0993 in assay [7]. For the same molecule, the composite z-score in [8] was -0.457; in assay [9] it was -0.858; in [10], 1.03. For the same molecule, in [4], the z-score was -0.947 (inactive).
With `C=CCC(OC(C)=O)[C@@H]1[C@@H](N(Cc2ccc(-c3cccc(C(F)(F)F)c3)o2)C(=O)c2cccc3ccccc23)c2cc(OCCCO)ccc2N1C(=O)c1ccc2ccccc2c1` (stereo not given in full), the composite z-score in assay [1] was 0.542; in [2], 0.0086; in [3], 0.256; in assay [5] it was 0.119; in assay [6], -1.08; in assay [7], 0.142. The values for the composite z-score in assay [8], in assay [9] and in [10] were 0.317, 0.289 and 1.2, respectively. For the same molecule, in [4], the z-score was -0.874 (inactive).
On to `CCN(CC)c1ccc(N2CC=CC34O[C@@H]5C=CCOC(=O)[C@@H]5[C@H]3C(=O)N(CCO)[C@@H]4C2=O)cc1` (stereo not given in full), for which the composite z-score in assay [1] was 1.47; in assay [2], -0.0117; in [3] it was 0.54; in [5] it was -0.938; in assay [6] it was -0.562; in assay [7], -1.66. For the same molecule, the values for the composite z-score in assay [8], in assay [9] and in assay [10] were -0.952, -1.51 and -0.292, respectively. Besides, the z-score in assay [4] is 0.0206 (inactive).
Regarding `COC(=O)[C@@]1(Cc2ccccc2)[C@@H]2[C@@H](CC(=O)[C@H]2CC(=O)C(=O)N(C)C)CN1C(=O)c1ccccc1`, the composite z-score was 1.05 in [1]; 0.0889 in assay [2]; 0.929 in assay [3]; 0.225 in assay [5]; -0.901 in [6]; -0.185 in [7]. The composite z-score in assay [8] is -0.0272; in [9], -0.782; in assay [10], 0.988. Also, the z-score in assay [4] was -0.155 (inactive).
For the molecule `CCCCC(=C=CC[C@@H](O)c1ccc(OCCO)cc1)C[C@@H](O)c1ccccn1`, the composite z-score in assay [1] was 0.381; in assay [2], -0.0087; in [3], -0.162; in [5], 0.279; in assay [6], 0.382; in [7], -0.123. The composite z-score in assay [8] was 0.588; in [9], 0.414; in assay [10], 0.981. Moreover, the z-score in [4] was 0.0171 (inactive).
Take `COc1cc2c(cc1O)C(c1ccc(CN3CCCC3)cc1)N(Cc1cccc(OC(F)(F)F)c1)CC2` (stereo not given): the composite z-score in assay [1] was determined as 1.02; in assay [2] it was 0.422; in assay [3] it was 0.414; in [5] it was 0.15; in assay [6], 0.213; in assay [7] it was 0.576. Besides, the composite z-score worked out at 0.81 in assay [8], 0.36 in assay [9] and 1.44 in [10]. The z-score in [4] was -2.59 (inactive).
For `CN(C)CCCNC(=O)[C@@]1(Cc2ccccc2I)c2ccccc2C(=O)N(Cc2ccccc2)[C@H]1c1ccc(CO)cc1`, the composite z-score is 1.54 in assay [1]; 1.04 in assay [2]; -0.726 in [3]; 1.37 in [5]; 1.33 in assay [6]; 0.17 in [7]. The figures for the composite z-score in [8], in assay [9] and in assay [10] were 0.617, 0.707 and 0.0573, respectively. For the same molecule, in [4], the z-score was 0.652 (inactive).
Regarding `CC(C)CNC(=O)[C@@H]1c2ccccc2C(=O)N(Cc2ccccc2)[C@H]1c1ccc(CO)cc1`, the composite z-score is 0.0346 in assay [1]; 0.282 in [2]; 0.96 in [3]; -0.787 in assay [5]; 0.0758 in assay [6]; -1.35 in assay [7]. In addition, the composite z-score in assay [8] was -1.38; in assay [9], -1.05; in [10] it was -0.217. For the same molecule, in assay [4], the z-score is -0.18 (inactive).
Regarding `C=CCC(OC(C)=O)[C@@H]1[C@@H](N(Cc2ccc(-c3cccc(C(F)(F)F)c3)o2)C(=O)Cc2ccc(F)cc2)c2cc(OCCCO)ccc2N1C(=O)c1ccc2ccccc2c1` (stereo not given in full), the composite z-score was 0.819 in [1]; -0.185 in [2]; 0.429 in [3]; -0.701 in [5]; -1.87 in assay [6]; -0.659 in assay [7]. Further, the composite z-score is 0.199 in assay [8], -0.0392 in assay [9] and 1.08 in [10]. Moreover, the z-score in assay [4] is -0.182 (inactive).
Take `CC(C)(C)N1CC=CC23O[C@@H]4/C=C\CCCOC(=O)C4[C@H]2C(=O)N(CCCCCCO)[C@@H]3C1=O` (stereo not given in full): the composite z-score was 0.873 in assay [1]; -0.204 in assay [2]; 0.63 in assay [3]; -0.374 in assay [5]; -0.749 in assay [6]; -0.741 in assay [7]. Further, the composite z-score in assay [8] is 0.0927; in assay [9], -0.857; in assay [10], 0.705. The z-score in assay [4] is -0.725 (inactive).
